{"source": "the supplement of paper PMC10646978", "note": "± gives the standard deviation.", "data": [{"test_system": "RAW-Dual (murine macrophage reporter line)", "test": "NF-kB reporter (SEAP) activity fold change vs agonist alone; higher = enhanced NF-kB activity", "conditions": "modulator concentration 10 µM; agonist: CpG ODN 1826 0.5 ug/mL", "in_short": "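RAW-Dual murine macrophage reporter cells were seeded at 50 000 per well in 384-well plates and pre-incubated 1 hour at 37 °C with compound pin-transferred to 10 μM final. After 1 hour, a PRR agonist was added and cells incubated overnight. Supernatant NF-κB (SEAP, QUANTI-Blue, 620 nm absorbance) and IRF (Lucia luciferase, QUANTI-Luc, luminescence) signals were divided by the mean agonist-only control on the same plate to give fold change. Two replicate plates were averaged, with errors by propagation.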", "values": [{"molecule": "CN(C(=O)c1cncc(F)c1)C1CN(c2ccc3nnc(C4CC4)n3n2)C1", "NF-kB reporter": "0.937 ± 0.055"}, {"molecule": "Cc1ncc(CC(=O)N2CCC(c3ccccc3Cl)S(=O)(=O)CC2)s1", "note": "(stereo not drawn)", "NF-kB reporter": "0.884 ± 0.07"}, {"molecule": "O=C(C=Cc1ccc(O)cc1)c1ccc(O)cc1O", "NF-kB reporter": "1.33 ± 0.36"}, {"molecule": "Cc1cccc(C(=O)ON=C(c2ccncc2)c2ccc([N+](=O)[O-])cc2)c1", "NF-kB reporter": "0.806 ± 0.07"}, {"molecule": "CCOC(=O)C1=C(C)NC(=S)NC1c1ccccc1OCc1ccccc1", "note": "(stereo not drawn)", "NF-kB reporter": "0.862 ± 0.069"}, {"molecule": "O=C(C1COCC(=O)N1Cc1ccccc1)N1CCN(c2cccc(Cl)c2)CC1", "note": "(stereo not drawn)", "NF-kB reporter": "1.01 ± 0.05"}, {"molecule": "COC(=O)C1=CN(CC2CCCO2)C=C(C(=O)OC)C1c1cccc(F)c1", "note": "(stereo not drawn)", "NF-kB reporter": "0.948 ± 0.21"}, {"molecule": "CCOC(=O)[C@H](CCc1ccccc1)N[C@H]1CCc2ccccc2N(CC(=O)O)C1=O", "note": "[Prestw-1129]", "NF-kB reporter": "1.13 ± 0.097"}, {"molecule": "NC(CO)(CO)CO.O=C(c1ccccc1)c1ccc2n1CCC2C(=O)O", "note": "(stereo not drawn)", "NF-kB reporter": "0.916 ± 0.18"}, {"molecule": "COc1ccc(C2C3=C(CC(c4ccccc4)CC3=O)Nc3ccccc3N2C(=O)C(C)C)cc1OC", "note": "(stereo not drawn)", "NF-kB reporter": "1.02 ± 0.089"}, {"molecule": "Cl.N=C(N)NC(=O)c1nc(Cl)c(N)nc1N", "NF-kB reporter": "1.2 ± 0.18"}, {"molecule": "O=Cc1cn(CCOc2ccc(Br)cc2)c2ccccc12", "NF-kB reporter": "1.25 ± 0.13"}, {"molecule": "N#Cc1c(N=Cc2ccc(Br)cc2)sc2c1CCCC2", "NF-kB reporter": "0.782 ± 0.075"}, {"molecule": "COc1c2c(nc3ccccc13)OC(C(C)(O)COC(C)=O)C2", "note": "(stereo not drawn)", "NF-kB reporter": "0.944 ± 0.071"}, {"molecule": "Cc1ccc(OCCCOc2cccc3cccnc23)c(C)c1", "NF-kB reporter": "0.854 ± 0.11"}, {"molecule": "O=S(=O)(c1ccc(F)cc1)n1cccc1", "NF-kB reporter": "0.812 ± 0.065"}, {"molecule": "C[C@@H]1COC(Nc2ccc3ncnc(Nc4ccc(OCc5nccs5)c(Cl)c4)c3c2)=N1", "NF-kB reporter": "0.381 ± 0.07"}, {"molecule": "NCCCC[C@H](N[C@@H](CCc1ccccc1)C(=O)O)C(=O)N1CCC[C@H]1C(=O)O", "NF-kB reporter": "1.01 ± 0.076"}]}]}
